From PubChem BioAssay
Hits are enriched below; roughly 5.9% of the tested compounds scored in any of these assays.
HSP90 inh = HSP90 refolding inhibition in rabbit reticulocyte lysate; luciferase refolding luminescence, 3 h; inhibition, % at 5.6 µM; hit rate 0.91% among 290,000;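 active means inhibition above the screen-wide mean plus 3 SD, computed separately per campaign, cut at about 16% in these data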;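 further: 0% = DMSO wells and 100% = 60 µM geldanamycin wells; inhibitors lower the luminescence because luciferase stays unfolded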
HSF1 activator = increases HSF-1 driven luciferase reporter signal; AID 504408; activation, % at 9 µM; hit rate 1.7% among 300,000; NIH3T3-HGL HSF-1 luciferase reporter, MG132, 8 h; 100% = twice DMSO control signal;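 active means mean replicate activation of at least 50% with a set share of replicates each reaching 50%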;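 further: 0% = median of the neutral control wells and 100% = twice that signal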
NR0B1 inh = inhibits human nuclear receptor DAX1; P51843; HEK293 Gal4-DAX1 luciferase reporter, luminescence; inhibition, % at 6.75 µM; hit rate 0.99% among 340,000;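 active means inhibition above the mean over all tested compounds plus 3 SD, cut at about 4.2% in these data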;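 further: 0% = DAX1-transfected cells with DMSO and 100% = empty-vector control cells with DMSO; inhibition shows as a rise in luminescence from relieved DAX1 repression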
HSF1 inh = HSF1 inhibition; NIH3T3-HGL HSE-luciferase, MG132-induced, luminescence 8 h; active compounds read low; activity change, negative = inhibition, % at 7.5 µM (by protocol); hit rate 0.77% among 300,000; AID 2098;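 active means more than half of replicate wells show activity change below -50%, luminescence cut by over half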;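 further: luciferase reports HSF-1 transcriptional activity via heat shock element; 0% = median of DMSO wells and -100% = zero luminescence signal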
AHR activator = activators of human aryl hydrocarbon receptor; P35869; AHR-responsive luciferase reporter cells, luminescence; activation, % at 5 µM; hit rate 2.5% among 320,000; AID 2796; in the data active means activation above about 47%;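 further: 0% = vehicle wells and 100% = reference agonist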
Target sequence (P35869 whole entry, looked up): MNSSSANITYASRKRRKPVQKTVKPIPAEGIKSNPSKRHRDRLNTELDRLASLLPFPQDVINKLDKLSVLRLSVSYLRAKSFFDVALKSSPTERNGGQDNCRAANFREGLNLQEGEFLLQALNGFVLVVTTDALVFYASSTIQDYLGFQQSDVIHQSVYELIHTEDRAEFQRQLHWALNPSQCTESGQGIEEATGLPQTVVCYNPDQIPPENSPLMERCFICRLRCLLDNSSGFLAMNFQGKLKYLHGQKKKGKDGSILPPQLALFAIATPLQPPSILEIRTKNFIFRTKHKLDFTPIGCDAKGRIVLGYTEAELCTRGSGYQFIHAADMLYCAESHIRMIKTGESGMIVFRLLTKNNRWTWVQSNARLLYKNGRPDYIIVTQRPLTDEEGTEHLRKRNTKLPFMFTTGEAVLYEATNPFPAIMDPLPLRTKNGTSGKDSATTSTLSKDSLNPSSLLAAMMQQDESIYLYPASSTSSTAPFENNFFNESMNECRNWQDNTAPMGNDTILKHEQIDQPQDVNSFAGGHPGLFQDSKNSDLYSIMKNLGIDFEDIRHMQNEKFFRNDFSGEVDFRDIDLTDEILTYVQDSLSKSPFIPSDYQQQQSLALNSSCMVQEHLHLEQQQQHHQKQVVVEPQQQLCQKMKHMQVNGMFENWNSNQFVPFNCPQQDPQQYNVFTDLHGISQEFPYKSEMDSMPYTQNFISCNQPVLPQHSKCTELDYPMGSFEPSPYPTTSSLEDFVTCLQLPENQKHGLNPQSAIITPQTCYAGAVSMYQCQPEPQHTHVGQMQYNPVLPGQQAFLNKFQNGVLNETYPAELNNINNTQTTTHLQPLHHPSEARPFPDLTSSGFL
FXN GAA850 act = activators of GAA850 frataxin (FXN) promoter | HEK293 lucGAA850 FXN promoter luciferase reporter, 24 h; percent of 10 µM SAHA response | activation, % at 6 µM | hit rate 0.56% among 360,000 | AID 540364;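 active means activation above the average of all compounds screened plus 3 SD, cutoff fixed separately per campaign, cut at about 7.5% in these data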;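 further: 0% = DMSO wells and 100% = 10 µM SAHA wells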
AHR act cf = human AHR activation, confirmation; activation, % at 9 µM; human cells, AHR-responsive luciferase reporter, luminescence; shares compounds with AHR activator; hit rate 87% among 2,300; in the data active means activation above about 49%;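 further: HepG2 hepatoma cells carrying a DRE-driven firefly luciferase reporter; 0% = vehicle wells and 100% = reference agonist wells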
PXR counter = PXR activation, counter-screen for AHR activators. shares compounds with AHR activator. cell-based PXR reporter, luciferase luminescence. activation, % at 11.6 µM. hit rate 88% among 2,300. AID 434939; in the data active means activation above about 11%;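 further: human hepatoma DPX-2 cells expressing full-length human PXR; 0% = DMSO and 100% = reference agonist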
* hit, by the source's call; x = no result given.

SMILES | HSP90 inh | HSF1 activator | NR0B1 inh | HSF1 inh | AHR activator | FXN GAA850 act | AHR act cf | PXR counter
C=CCNC(=S)N/N=C(\C)c1ccc(-n2ccnc2)cc1 | -7 | 10 | 2 | 3 | 89* | 2 | 106* | 19*
COc1ccc(C)cc1N/C(N)=N/c1nc(C)cc(C)n1 | 1 | -7 | -2 | 0 | 81* | 1 | 59* | x
COc1ccc(C(=O)NNC(=O)C23CC4CC(CC(C4)C2)C3)c(OC)c1 | 1 | -9 | -1 | -2 | 47 | 0 | x | x
O=C(Cc1ccccc1)Nc1ccc(F)cc1 | 3 | 16 | x | 5 | 6 | 4 | x | x
Fc1ccccc1CNc1nc(-c2cccnc2)nc2ccccc12 | 4 | 12 | 0 | -1 | 85* | 0 | 24 | 103*
Cc1ccc(-c2ccc(/C=N/NC(N)=S)o2)cc1 | 2 | 24 | 3 | 21 | 100* | 3 | 90* | 13*
COC(C(=O)N/N=C(\C)CC(=O)Nc1ccc(N(C)C)cc1)c1ccccc1 (stereo not given) | 4 | -4 | 0 | -2 | 5 | 3 | x | x
CN(C)S(=O)(=O)c1cccc(C(=O)Nc2cc(Cl)ccc2O)c1 | 2 | 15 | 0 | 7 | 84* | 3 | 46 | 90*
C[C@@H]1CN([C@@H](C)CO)C(=O)c2cc(C#CC(C)(C)O)cnc2O[C@@H]1CN(C)C(=O)c1ccccc1F | x | x | 0 | x | x | -1 | x | x
COc1cc(/C=N/Nc2nc(Nc3ccccc3)nc(-n3nc(C)cc3C)n2)cc(OC)c1OC | 1 | -36 | -3 | -27 | 80* | -5 | 68* | 26*
COc1ccc(/C=C2\SC(=S)N(CCCC(=O)NNC(=O)c3ccccc3O)C2=O)cc1 | -2 | -23 | -2 | -7 | -2 | -12 | x | x
C/C(=C\C(=O)c1ccc(Br)cc1)NCc1ccccc1 | 2 | 42 | -1 | 17 | 95* | 5 | 29 | 27*
O=C(N/N=C(\CC(=O)c1cccs1)C(F)(F)F)c1ccncc1 | 2 | -4 | x | -1 | 3 | -4 | x | x
O=C(CCn1c(=O)oc2ccccc21)Nc1nc2ccccc2s1 | 2 | 38 | 0 | 28 | 104* | 0 | 82* | 104*
COC(=O)c1ccccc1NC(=O)NCCc1ccccc1OC | 0 | 10 | 2 | 11 | 88* | 4 | 110* | 32*
C=CCc1c(C)nc(-c2ccccc2)nc1N/N=C(\C)c1ccccc1 | -5 | 14 | 0 | 11 | 14 | 5 | x | x
O=c1cccccc1NN=C1CCCCCC1 | -6 | 49 | 3 | 23 | -3 | 4 | x | x
COc1ccc(C(=O)NCCC2=CCCCC2)cc1OC | -1 | 45 | 1 | 3 | 15 | 3 | x | x
CCOc1ccc(NC(=O)CNC(=O)COc2ccccc2)cc1 | 2 | 8 | 0 | 7 | 121* | 1 | 15 | 11*
N#Cc1nc(-c2ccccc2)oc1NCCCn1ccnc1 | -5 | -5 | 0 | -8 | 99* | 1 | 104* | 28*
C=C(C)COc1ccc(-c2[nH]ncc2Oc2ccccc2OC)c(O)c1 | -2 | 23 | 0 | 15 | 98* | 3 | 55* | 66*
COc1cccc(C(O)c2ncc(-c3cccc4ccccc34)[nH]2)c1 (stereo not given) | x | x | x | x | x | 0 | x | x
Cc1nc(N)ncc1CCC1OCCO1 | x | x | 1 | x | x | -1 | x | x
O=C(CCNc1cccc(Cl)c1)c1cccs1 | -1 | 27 | -1 | 10 | 8 | 2 | x | x
Cc1cc2n(n1)C(c1ccc3c(c1)OCO3)Nc1ccccc1-2 (stereo not given) | -1 | -1 | 1 | -2 | 96* | 1 | 91* | 42*
SMILES | HSP90 inh | HSF1 activator | NR0B1 inh | HSF1 inh | AHR activator | FXN GAA850 act | AHR act cf | PXR counter
O=c1[nH]c(SCc2n[nH]c(=S)n2-c2ccccc2)nc2ccccc12 | -2 | -6 | 1 | 0 | 9 | 0 | x | x
CC(C)c1ccc(NC(=O)c2cc(-c3cc(F)ccc3OCC3CCCO3)n[nH]2)cc1 (stereo not given) | x | x | x | x | x | 1 | x | x
O=c1c2ccccc2[nH]c(=S)n1CCc1ccccc1 | -3 | 35 | 1 | 21 | 121* | 3 | 159* | 38*
S=C(Nc1ccc(Cl)c(Cl)c1)NC1CCCCC1 | 0 | 30 | -1 | 9 | -4 | 0 | x | x
COc1ccccc1-c1noc(-c2ccccc2)n1 | -5 | 35 | 2 | 17 | 122* | 3 | 101* | 26*
Cc1ccc(-n2cc(C(=O)c3ccc(N4CCN(C)CC4)cc3)nn2)cc1Cl | -3 | 14 | 2 | -8 | 90* | -1 | 1 | 15*
COc1ccc(OC)c(NC(=S)N(CCc2c(C)[nH]c3ccc(C)cc23)Cc2cccs2)c1 | 8 | 11 | 1 | 9 | 31 | 0 | x | x
C=CCn1c(SC(C)C(=O)c2c(N)n(C)c(=O)n(C)c2=O)nnc1-c1ccoc1C (stereo not given) | x | x | 1 | x | -1 | 1 | x | x
COc1ccc(CC(NC(C)=O)C(=O)NC2CCN(c3nnnn3-c3ccccc3)CC2)cc1OC (stereo not given) | -5 | -22 | x | -7 | -2 | x | x | x
S=C(NNc1ccc2ccccc2c1)NC1CCCCC1 | 4 | -14 | 0 | -9 | 108* | -1 | 90* | 99*
S=c1[nH]c(-c2ccccc2)cn1/N=C/c1ccncc1 | 0 | 3 | -1 | -2 | 88* | 2 | 135* | 8
O=C(Nc1cccc(Cl)c1Cl)c1ccccc1OCC(=O)N1CCOCC1 | 1 | -8 | 0 | -11 | 82* | 0 | 89* | 49*
CC(OC(=O)c1cc(O)c2ccccc2c1O)C(=O)Nc1ccc(C(N)=O)cc1 (stereo not given) | x | 16 | 1 | -2 | 103* | 1 | 78* | 19*
Clc1ccc2[nH]c(-c3ccccc3)cc2c1 | 3 | x | 1 | x | 115* | 2 | 138* | 17*
COc1cccc([C@@H]2Oc3ccc(OC)cc3C(=O)[C@H]2OC(=O)Nc2cc(OC)c(OC)c(OC)c2)c1 | 1 | x | x | x | 10 | x | x | x
Cc1cc(Cl)cc(Cl)c1OCCN1CCCC1 | 2 | 5 | -1 | 3 | -1 | 1 | x | x
CC(N=C1NS(=O)(=O)c2ccccc21)C(=O)NCc1ccc(F)cc1 (stereo not given) | x | x | 1 | x | 1 | -2 | x | x
Cc1cc(C)c2oc(-c3cccc(N)c3)nc2c1 | 0 | 8 | 3 | 5 | 79* | 4 | 128* | 15*
COc1ccc(/C=C2\SC(=N)N(c3nccs3)C2=O)cc1OC | 2 | -41 | -2 | -37 | 85* | 4 | 53* | 17*
N#Cc1c(-c2ccc(Br)cc2)cc(-c2cccnc2)nc1N | 2 | -15 | 2 | -2 | 93* | 4 | 73* | 18*
